# In PubChem BioAssay AID1159580 (chemical genetic matrix, 2015):
# Among all 5,500 compounds or so, about 2,000 (36%) were called active. About 18% were inconclusive and are not listed. This is one part of the list. A number with no mark means an inactive call. Cut-off read from the data, not from the text of the source: active = normalized growth mostly below about 0.91 (no sharp cut-off); inconclusive = no clear call, values can overlap the other calls; inactive = mostly above about 0.92.
# Experiment: chemical genetic growth profiling, strain panel (AID 1159580);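 note: tested at 20 µM; growth read once vehicle control cultures reached saturation at 30 °C; 1 = growth at the plate median or of vehicle wells; lower values mean less growth of the strain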
# Conditions: growth OD
# [1] = S. cerevisiae deletion strains, locus YAL013W, strain DEP1, active compounds read low
# [2] = S. cerevisiae deletion strains, locus YBR229C, strain ROT2, active compounds read low
# [3] = S. cerevisiae deletion strains, locus YDL101C, strain DUN1, active compounds read low
# [4] = S. cerevisiae deletion strains, locus YDR150W, strain NUM1, active compounds read low
# [5] = S. cerevisiae deletion strains, locus YEL061C, strain CIN8, active compounds read low
# [6] = S. cerevisiae deletion strains, locus YGR078C, strain PAC10, active compounds read low
# [7] = S. cerevisiae deletion strains, locus YHR030C, strain SLT2, active compounds read low
# [8] = S. cerevisiae deletion strains, locus YHR087W, strain rtc3, active compounds read low
# [9] = S. cerevisiae deletion strains, locus YJL187C, strain SWE1, active compounds read low
# [10] = S. cerevisiae deletion strains, locus YJR043C, strain POL32, active compounds read low
# [11] = S. cerevisiae deletion strains, locus YJR075W, strain HOC1, active compounds read low
# [12] = S. cerevisiae deletion strains, locus YKL190W, strain CNB1, active compounds read low
# [13] = S. cerevisiae deletion strains, locus YLR039C, strain RIC1, active compounds read low
# [14] = S. cerevisiae deletion strains, locus YLR058C, strain SHM2 (second series), active compounds read low
# [15] = S. cerevisiae deletion strains, locus YLR085C, strain ARP6, active compounds read low
# [16] = S. cerevisiae deletion strains, locus YLR262C, strain YPT6, active compounds read low
# [17] = S. cerevisiae deletion strains, locus YML094W, strain GIM5, active compounds read low
# [18] = S. cerevisiae deletion strains, locus YMR219W, strain ESC1, active compounds read low
# [19] = S. cerevisiae deletion strains, locus YMR263W, strain SAP30, active compounds read low
# [20] = S. cerevisiae deletion strains, locus YMR307W, strain GAS1, active compounds read low
# [21] = S. cerevisiae deletion strains, locus YNL153C, strain GIM3, active compounds read low
# [22] = S. cerevisiae deletion strains, locus YNL298W, strain CLA4 (second series), active compounds read low
# [23] = S. cerevisiae deletion strains, locus YNL322C, strain KRE1, active compounds read low
# [24] = S. cerevisiae deletion strains, locus YNR030W, strain Alg12, active compounds read low
# [25] = S. cerevisiae deletion strains, locus YPL055C, strain LGE1, active compounds read low
# [26] = S. cerevisiae deletion strains, locus YPL241C, strain CIN2, active compounds read low
# [27] = S. cerevisiae deletion strains, locus YPR135W, strain CTF4, active compounds read low
smiles,measurement,setting,value
COC(=O)c1ccc(-c2ccc(Cl)cc2)s1,normalized growth,[1],0.898 (active)
same,normalized growth,[2],0.901 (active)
same,normalized growth,"S. cerevisiae deletion strains, locus YCL061C, strain MRC1, active compounds read low",0.858 (active)
same,normalized growth,[3],0.906
same,normalized growth,[4],0.893
same,normalized growth,[5],0.87 (active)
same,normalized growth,[6],0.914 (active)
same,normalized growth,[7],0.587 (active)
same,normalized growth,[8],0.909 (active)
same,normalized growth,[9],0.961
same,normalized growth,[10],0.927
same,normalized growth,[11],0.88 (active)
same,normalized growth,[12],0.913 (active)
same,normalized growth,[13],0.497 (active)
same,normalized growth,[14],0.907 (active)
same,normalized growth,[15],0.577 (active)
same,normalized growth,[16],0.435 (active)
same,normalized growth,[17],0.871
same,normalized growth,[18],0.908 (active)
same,normalized growth,[19],0.893
same,normalized growth,[20],0.629 (active)
same,normalized growth,[21],0.872 (active)
same,normalized growth,[22],0.79 (active)
same,normalized growth,[23],0.92 (active)
same,normalized growth,[24],0.869 (active)
same,normalized growth,"S. cerevisiae deletion strains, locus YOL006C, strain TOP1, active compounds read low",0.637 (active)
same,normalized growth,[25],1.08
same,normalized growth,[26],0.83 (active)
same,normalized growth,[27],0.597 (active)
same,normalized growth,"S. cerevisiae strains, strain wild type, active compounds read low",0.928
CCSc1sc(C(=O)OC)c(-c2ccc(Cl)cc2)c1C#N,normalized growth,[1],1.01
same,normalized growth,[2],0.985
same,normalized growth,[3],1.02
same,normalized growth,"S. cerevisiae deletion strains, locus YDL134C, strain PPH21, active compounds read low",0.964
same,normalized growth,[4],1.06
same,normalized growth,[5],0.917
same,normalized growth,[6],0.995
same,normalized growth,"S. cerevisiae deletion strains, locus YGR229C, strain SMI1, active compounds read low",0.989
same,normalized growth,[7],0.989
same,normalized growth,[8],1
same,normalized growth,[9],0.983
same,normalized growth,[10],1.05
same,normalized growth,[11],0.968
same,normalized growth,[12],0.99
same,normalized growth,[13],1.01
same,normalized growth,[14],0.986
same,normalized growth,[15],0.817
same,normalized growth,[16],0.999
same,normalized growth,[17],0.946
same,normalized growth,[18],0.992
same,normalized growth,[19],1.07
same,normalized growth,[20],0.972
same,normalized growth,[21],0.994
same,normalized growth,[22],0.94
same,normalized growth,[23],0.99
same,normalized growth,[24],0.954
same,normalized growth,[25],1.08
same,normalized growth,[26],0.96
same,normalized growth,[27],1.01
